# Reference: PubChem BioAssay AID624417 (National Center for Advancing Translational Sciences (NCATS), 2012)
# About 6,400 (1.6%) of roughly 410,000 compounds were called active. About 20% were inconclusive and are not listed. This is one part of a sample in which actives are shown more often than they occur. Calls follow the shape of the dose curve; as a rule, active = well fitted inhibition curve with a large enough effect; inconclusive = small, poorly fitted or top-dose-only effect; inactive = no such curve, though single readings can be large or run the other way.
# Molecular target: Glucagon-like peptide 1 receptor (Homo sapiens) (UniProt P43220)
# Sequence (P43220 whole entry, looked up): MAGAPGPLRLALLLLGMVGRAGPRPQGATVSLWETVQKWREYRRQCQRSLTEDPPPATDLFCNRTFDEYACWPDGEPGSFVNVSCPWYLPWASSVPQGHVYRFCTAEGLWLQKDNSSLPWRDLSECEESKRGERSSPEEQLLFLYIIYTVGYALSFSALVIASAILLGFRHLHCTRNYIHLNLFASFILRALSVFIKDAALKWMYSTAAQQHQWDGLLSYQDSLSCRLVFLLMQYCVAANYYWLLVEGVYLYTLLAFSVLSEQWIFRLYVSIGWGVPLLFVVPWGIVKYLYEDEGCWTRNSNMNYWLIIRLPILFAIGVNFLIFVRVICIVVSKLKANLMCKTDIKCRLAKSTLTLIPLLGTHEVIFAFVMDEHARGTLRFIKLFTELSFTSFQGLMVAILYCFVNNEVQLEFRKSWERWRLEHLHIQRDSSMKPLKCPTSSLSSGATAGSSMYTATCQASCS
# Assay: qHTS of GLP-1 Receptor Inverse Agonists (Inhibition Mode); also: nearly all actives have a fitted effect of over 55% in size
# Settings: HEK293 GLP-1R CRE-luciferase, luminescence, 24 h, GLP-1R form is constitutively active; series mostly up to 38.3 µM; activity change, negative = inhibition: at the top concentration
# How it was run: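 Luminescence readout: a drop in cAMP-driven luciferase signal flags inverse agonism at a constitutively active GLP-1R stably expressed in HEK293. Compound exposure lasted 24 hr at 37 deg C, 5% CO2.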
# % is scaled to controls: 0 for no effect and ±100 for the full control effect; potency is read from the fitted curve at half-maximal effect.
Compound,"activity change, negative = inhibition",Potency
CCC1NC(=O)c2cccnc2-n2c1nc1ccc(C)cc1c2=O (centres undefined),-5.41% (inactive),–
OC[C@@H]1CN(C2CCCC2)C[C@H](n2cnc3c(NC4CCC4)ncnc32)O1,-2.75% (inactive),–
COc1ccc(CNC(=O)[C@H](Cc2c[nH]c3ccccc23)NC(C)=O)cc1OC,11% (inactive),–
Cc1cccc(CN2CCN(C3CN(Cc4cn(Cc5cc(C)cc(C)c5)nn4)S(=O)(=O)C3)CC2)c1 (centres undefined),-3.31% (inactive),–
COc1cc(C(=O)NC2CCN(Cc3ccccc3)CC2)cc(Cl)c1OC(C)C,–,10 µM (active)
CC(C)c1c(C(=O)N/N=C/c2ccccc2C(=O)O)nnn1-c1nonc1N,-9.57% (inactive),–
O=C(Cc1ccc(-c2ccccc2)cc1)NC(c1ccccc1)c1ccccc1,4.75% (inactive),–
Cc1ccc(S(=O)(=O)CCC(=O)OCC(=O)N(C)Cc2ccccc2)cc1,13.7% (inactive),–
CC1=NN(C(=O)c2ccccc2Br)C(O)(c2cccnc2)C1 (centres undefined),-5.96% (inactive),–
Cc1cc(C)n2c(NCc3ccccc3)c(CC(C)C)nc2n1,17.8% (inactive),–
CCCn1c(=N)c(C(=O)NCc2ccccc2)cc2c(=O)n3cccc(C)c3nc21,2.15% (inactive),–
CC(NC(=O)CN1CCN(Cc2ccc(Cl)cc2)C1=O)c1ccc2c(c1)OCCO2 (centres undefined),-23.5% (inactive),–
Cn1cc(CCC(=O)N2CCCC(C(=O)c3ccc(C(C)(C)C)cc3)C2)cn1 (centres undefined),–,10 µM (active)
COc1ccccc1NC(=O)c1cc(C2CC2)nc2c1c(C)nn2-c1ccc(C)cc1,-11.6% (inactive),–
O=C(N/N=C/c1ccc(OC(=O)c2ccccc2Cl)cc1)c1ccc(O)cc1,-23.4% (inactive),–
CC(=O)Nc1ccc(NC(=O)C2CCCN2S(=O)(=O)c2cccc(C(F)(F)F)c2)cc1 (centres undefined),-10.5% (inactive),–
COc1ccc(NC(=O)c2sc(=O)n(Cc3ccc(S(=O)(=O)N(C)C)cc3)c2C)cc1,15.2% (inactive),–
COc1ccc(NC(=O)c2sc3nc(C)nc(N4CCN(c5ccccn5)CC4)c3c2C)c(OC)c1,9.53% (inactive),–
COc1ccc(CN2C(=O)C(CC(=O)NCCN3CCOCC3)CC(C(=O)N(C(C)C)C(C)C)=C2C)cc1 (centres undefined),14.3% (inactive),–
COc1cccc(-c2nc3nc(C)cc(C)n3c2NC2CCCCC2)c1,-11% (inactive),–
CCN1C(=O)[C@@H]2[C@@H](c3ccc(-c4ccc(OC)cc4)c(OC)c3)N3CCC[C@@]3(C(=O)OC)[C@@H]2C1=O,2.32% (inactive),–
Clc1nc(NC2CCCC2)nc(N2CCOCC2)n1,30.6% (inactive),–
CN(C)CCCNC(=S)N1CCN(c2nc(-c3ccccc3)cs2)CC1,–,3.98 µM (active)
Cc1[nH]c2ccccc2c1C(=O)C(=O)NCc1nnnn1-c1cccc(F)c1,9.36% (inactive),–
Clc1ccccc1Nc1nc(NCc2cccs2)nc2ccsc12,–,inactive

Compound,"activity change, negative = inhibition",Potency
CN1CCN(c2ccncc2S(=O)(=O)N2CCCC2)CC1,14% (inactive),–
CCNC(=O)C1(C)CCCN(Cc2noc(-c3ccccc3OC)n2)C1 (centres undefined),-13.4% (inactive),–
CCCCN(C=O)c1c(CC)nc2c(OCc3ccccc3C(=O)OC)cccn12,-20.9% (inactive),–
CSC(=S)N/N=C/c1c[nH]c2ccccc12,–,3.16 µM (active)
CCN(C(=O)Nc1cccc2ccccc12)c1ccccc1,-26.5% (inactive),–
O=C(NNC(=O)C1CCN(c2ncccn2)CC1)c1ccccc1,13.1% (inactive),–
COc1ccccc1C(CNC(=O)c1cccc(NS(=O)(=O)c2ccc(Br)cc2)c1)N(C)C (centres undefined),–,10 µM (active)
Cc1ccc(CNC(=O)CN2CCN(Cc3ccc(Cl)cc3)C2=O)cc1,–,7.94 µM (active)
Cc1ccc(S(=O)(=O)CC(=O)NC(C)c2ccccc2)cc1 (centres undefined),-15.5% (inactive),–
CCCN(CCC)CCNC(=O)c1cc2c(C)nc3ccccc3c2o1,-23.1% (inactive),–
COc1cccc(NC(=O)C2(C)CCN2C(=O)CCC2CCCC2)c1 (centres undefined),-23.3% (inactive),–
CC1CCc2sc(C(=O)N/N=C/C3CCCCC3)cc2C1 (centres undefined),0.435% (inactive),–
Cc1ccc(C(=O)NC(C)C(c2cccs2)N2CCOCC2)cc1C (centres undefined),-10.4% (inactive),–
C=CCN1CCN(c2ccncc2S(=O)(=O)N2CCN(C)CC2)CC1,2.75% (inactive),–
Cc1ccc(-n2ncc3c2CCCC3NC(=O)c2cnccn2)cc1C (centres undefined),8.53% (inactive),–
CC(=O)c1cccc(-c2cnc3c(NC=O)cc(-c4ccc(N5CCN(C)CC5)cc4)cn23)c1,0.896% (inactive),–
CC1(C(=O)Nc2cccnc2)Cc2c(-c3ccccc3)ccnc2O1 (centres undefined),1.75% (inactive),–
O=C(c1ccccc1)N1CCN(c2cc(-c3ccccc3)nc3cc(-c4cccc(Cl)c4)nn23)CC1,6.15% (inactive),–
CC1(C(=O)NS(=O)(=O)c2cccc(F)c2)CCN1C(=O)Cc1ccc(Cl)cc1Cl (centres undefined),-4.91% (inactive),–
Clc1ccc(-c2cc(-c3ccccn3)on2)c(Cl)c1,–,5.62 µM (active)
Cc1ccccc1CN1C(=O)CSCC1(C)C(=O)Nc1c(C)cccc1C (centres undefined),8.92% (inactive),–
O=C(Nc1cccc2ccccc12)N1CCN(Cc2ccc3c(c2)OCO3)CC1,-8.77% (inactive),–
O=C(OCc1ccccc1)N1CCC2CC1c1cc(N3CCN(S(=O)(=O)c4cc(Cl)cc(Cl)c4)CC3)ccc12 (centres undefined),-0.327% (inactive),–
Cc1ccc(-c2nn(-c3ccccc3)cc2/C=C/C(=O)Nc2cccc(S(N)(=O)=O)c2)cc1,–,5.01 µM (active)
C[C@H]1CN([C@@H](C)CO)C(=O)CCCn2cc(nn2)CO[C@@H]1CN(C)S(=O)(=O)c1ccc(-c2ccccc2)cc1,34% (inactive),–

Compound,"activity change, negative = inhibition",Potency
COC(=O)[C@]12CCCCC=C1N(Cc1ccc3c(c1)OCO3)C(=O)[C@H](CC(=O)N1CCOCC1)C2,-70.8% (inactive),–
Nc1nc(CSc2nnnn2-c2ccccc2)nc(Nc2ccccc2)n1,25.2% (inactive),–
O=C(C[C@H]1C[C@H]2c3cc(NS(=O)(=O)c4ccc(F)cc4)ccc3O[C@H]2[C@H](CO)O1)NCc1cc(F)ccc1F,-2.89% (inactive),–
CCc1cc(C(=O)c2ccc(OC)cc2)c(NC(=O)CN2CCN(C)CC2)s1,–,4.47 µM (active)
Cc1ccc(C=O)c([B-](F)(F)F)c1,-30.1% (inactive),–
Nc1cc(=O)c2[nH]cnc2[nH]1,2.06% (inactive),–
COc1ccc2sc(-c3ccccc3OC)c(-c3ccc(OCCN4CCCC4)cc3)c2c1,-26.6% (inactive),–
COc1ccc(/C=C/C(=O)Nc2ccc(C34CC5CC(CC(O)(C5)C3)C4)cc2)cc1OC,-5.2% (inactive),–
COc1ccc(-c2nc3ccc(Br)cn3c2Cc2ccc(C)cc2)cc1OC,2.33% (inactive),–
Cc1cccc(C(=O)N2c3nc(-c4ccco4)nn3C3(CCCCC3)[C@@H]3CCCC[C@@H]32)c1,–,11.2 µM (active)
Cc1c(C(=O)Nc2ccccn2)oc2ccc(Br)cc12,7.51% (inactive),–
CCCNC(=O)C1(C)CCCN(C(=O)c2oc3ccccc3c2C)C1 (centres undefined),17.5% (inactive),–
Cc1onc(-c2ccccc2Cl)c1C(=O)NCCn1ccc2ccccc21,–,6.31 µM (active)
CN(Cc1ccc(C(F)(F)F)cc1)C(=O)[C@H]1O[C@@H](n2cnc3c(N)ncnc32)[C@H](O)[C@@H]1O,28.2% (inactive),–
CC1=NN(C(=O)c2ccc(Br)cc2)C(O)(c2ccccc2)C1 (centres undefined),–,1.12 µM (active)
CCCCN(C)C(=O)C1CCN(Cc2ccccn2)CC1,-6.28% (inactive),–
CC(C)OC(=O)CC(=O)CC(O)c1cccc([N+](=O)[O-])c1 (centres undefined),1.7% (inactive),–
O=C(NCc1ccco1)c1cccc(-c2ccc3nncn3c2)c1,17.9% (inactive),–
O=C(NCCN1CCOCC1)c1ccc2c(c1)N(Cc1cccc(Cl)c1)C(=O)c1ccccc1S2(=O)=O,-27.9% (inactive),–
CCN(CC)CCNC(=O)c1ccc(NC(=O)c2c(F)cccc2Cl)cc1,-15.9% (inactive),–
CC(C)(C)C(=O)COC(=O)c1cc(S(=O)(=O)N2CCCCC2)ccc1N1CCOCC1,-11.3% (inactive),–
Cc1oc2c(F)c(F)c(F)c(F)c2c1S(=O)(=O)Nc1cccc(C(F)(F)F)c1,–,3.98 µM (active)
CC(=O)NC(c1ccccc1)c1nc(-c2ccccc2C)cs1 (centres undefined),19.8% (inactive),–
Cc1ccc(S(=O)(=O)N(Cc2nc(-c3ccc(Cl)cc3)no2)C2CCCCC2)cc1,–,10 µM (active)
Cc1sc2ncnc(N3CCC(C(=O)Nc4nc5ccc(Cl)cc5s4)CC3)c2c1C,12.3% (inactive),–

Compound,"activity change, negative = inhibition",Potency
CCCCn1nnnc1C(c1ccccc1)N1CCN(c2ccccc2OC)CC1 (centres undefined),-26.8% (inactive),–
N=C(N)SCc1cccc2ccccc12,–,10 µM (active)
CCC(C)Sc1nc2c(c(=O)[nH]c(=O)n2C)n1CC(O)COc1cccc2ccccc12 (centres undefined),7.64% (inactive),–
Cc1ccc(-c2nc3c(C)cc(Br)cn3c2Cc2ccccc2)cc1,-18.4% (inactive),–
O=S1(=O)CCN(C2CCCCCCCCCCC2)CC1,11.9% (inactive),–
CCNC(=O)CCc1nc(-c2ccc(C(C)(C)C)cc2)no1,–,7.94 µM (active)
Cc1ccc2c(c1)C1CN(C)CCC1N2S(=O)(=O)c1ccc(Oc2ccc([N+](=O)[O-])cc2)cc1 (centres undefined),–,11.2 µM (active)
COc1ccc(CSc2nc(N3CCOCC3)c3c(c2C#N)CC(C)(C)OC3)cc1,-7.76% (inactive),–
O=C(NCc1ccccc1)C1c2ccccc2OCC(=O)N1CCCN1CCOCC1 (centres undefined),20.2% (inactive),–
OC(CNCC1CCCO1)Cn1c2ccc(Br)cc2c2cc(Br)ccc21 (centres undefined),–,5.62 µM (active)
Cc1ccc(S(=O)(=O)NN=C2CC(C)(C)CC(=O)C2(C)C)cc1,-13.3% (inactive),–
O=C(NCCO)c1cccc(-c2cccc3nccn23)c1,46.5% (inactive),–
COCCCNC(=O)c1cccc2c(-c3ccc(O)c(OC)c3)coc12,-6.91% (inactive),–
COC(=O)Cc1ccc(OC2(C)CCN(Cc3ccc4c(c3)OCCO4)C2)cc1 (centres undefined),9.42% (inactive),–
COc1ccc(S(=O)(=O)N[C@@H]2C=C[C@@H](CC(=O)N3CCc4ccccc4C3)O[C@@H]2CO)cc1,5.11% (inactive),–
CC(Sc1ccc(S(=O)(=O)N2CCN(C)CC2)cn1)C(=O)NC1CCCC(C)C1C (centres undefined),6.55% (inactive),–
C[C@H]1CN(c2ccc(Br)cc2)C(=O)[C@@H]1CC(=O)Nc1ccc(Br)cc1,-6.77% (inactive),–
CCC1(CC)Cc2ccccc2-c2nc3ccccc3c(=O)n21,–,8.91 µM (active)
Cc1nc2ccccc2nc1N/N=C/c1ccc(O)cc1O,-9.04% (inactive),–
CCC(=O)N1CCC(C)(C(=O)Nc2cc(OC)c(OC)c(OC)c2)C1 (centres undefined),4.97% (inactive),–
N#Cc1ccc(-c2nc3c(Cl)cc(C(F)(F)F)cn3c2Cc2ccccc2C(F)(F)F)cc1,5.12% (inactive),–
COC(=O)C[C@@H]1C=C[C@@H](NC(=O)c2ccc3c(c2)OCO3)[C@@H](CO)O1,22.2% (inactive),–
CCCCc1nc2ccc(F)cc2cc1C,–,inactive
Cc1cccc(NS(=O)(=O)c2ccc(-c3cnc(C4CC4)o3)cc2)c1,–,0.891 µM (active)
